According to PubChem BioAssay AID652067 (The Scripps Research Institute Molecular Screening Center, 2013):
In all, about 370,000 compounds went through this assay and about 5,400 (1.5%) were called active. This is one part of a sample in which actives are shown more often than they occur.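 How the source made its calls: active means activation above the mean of all tested compounds plus 3 SD (cut at about 5.5% in these data); inactive means the rest.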

The compounds below were run on DAF-12 nuclear receptor (Haemonchus contortus) (assay: hcDAF-12 driven luciferase reporter activation – cell-based, luminescence, HEK293, lit1-tk-luc reporter, primary screen (AID 652067;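 further: 100% = response to 3 µM Δ7-dafachronic acid high control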)). Conditions: HEK293 hcDAF-12 lit1-tk-luc reporter, at 6.8 µM, hits give high values, 0% DMSO, 100% Δ7-dafachronic acid.
For `C#CCN([C@@H](C)C(=O)OCC)S(=O)(=O)c1ccc(Br)cc1F`, the activation was -0.18% (inactive). For `Clc1ccccc1-c1cc(COc2ccc3ccccc3c2)no1`, the activation was -2.26% (inactive). With `CCC(=O)Nc1ccc2c(c1)C(=O)N(C)[C@H]1CC[C@H](CC(=O)NCCOC)O[C@@H]1CO2` the activation was -0.71% (inactive). `COC(C(=O)Nc1ccc(S(=O)(=O)Nc2ccc(C)c(C)c2)cc1)c1ccccc1` (stereo not drawn) was tested, and the activation was 0.37% (inactive). `Cc1c(Cl)cccc1NC(=O)Nc1ccc(C(=O)N2CCCC2)cc1` was tested, and the activation was -1.91% (inactive). For `C#CCCN([C@H](C(=O)OC)C(C)C)S(=O)(=O)c1ccc(F)cc1Br`, the activation was -1.11% (inactive). `Cc1ccc(NC(=O)N2CCC(C(=O)NCc3ccc(F)cc3)CC2)cc1` was tested, and the activation was -0.76% (inactive). In the case of `O=C(Nc1ccccc1F)c1ccccc1-c1ccccc1`, the activation was -2.35% (inactive). With `COc1cccc(CNC(=O)C2CCCN(c3nc4ccccc4o3)C2)c1OC` (stereo not drawn) the activation was -1.83% (inactive). `Cc1ccc(Cc2c(-c3ccc(Cl)cc3)nc3c4ccccc4ccn23)cc1` was tested, and the activation was 3.04% (inactive). For `Clc1ccc(Nc2ccc3ccccc3n2)cc1`, the activation was 17.1% (active). With `Nc1nonc1C(=O)NCCc1ccccc1` the activation was -1.41% (inactive). `CCOC(=O)[C@]12CCCCC/C=C\1N(Cc1ccc(OC)cc1)C(=O)[C@H]2CC(=O)NCc1ccc(C)o1` was tested, and the activation was -1.63% (inactive). With `CCN(CC)CCn1c(/N=C/c2cc(Br)ccc2O)nc2ccccc21` the activation was 6.13% (active). With `CN(C)c1ccnc2sc(C(=O)c3ccccc3)c(N)c12` the activation was 6.4% (active). In the case of `COC(=O)Cc1nnn2c1[C@H](C)[C@H](c1ccccc1[N+](=O)[O-])OCC2`, the activation was -0.26% (inactive). In the case of `Cn1nc(-c2ccccc2)c(CSc2cccc(Cl)c2)c1Cl`, the activation was -1.8% (inactive). With `COc1ccc(S(=O)(=O)Nc2ccc3c(c2)C(=O)N([C@H](C)CO)C[C@H](C)[C@@H](CN(C)C)OCCCC[C@H](C)O3)cc1` the activation was -1.41% (inactive). For `COCn1c(C(O)c2ccccc2)cc2ccccc21` (stereo not drawn), the activation was 6.22% (active). With `COC(=O)[C@@]12CCCCC=C1N(CCc1ccc(Cl)cc1)C(=O)[C@H]2CC(=O)NCc1ccc(OC)c(OC)c1` the activation was -2.23% (inactive). `CCc1ccccc1NC(=O)NCCN1CCCCC1` was tested, and the activation was -0.86% (inactive). In the case of `CC(=O)c1ccc(N=C2SCCCN2C(=O)C2CCCCC2)cc1`, the activation was 1.46% (inactive). `Clc1ccc2nc(CSc3ccccc3)cn2c1` was tested, and the activation was 6.03% (active). With `O=C(O)c1cccc(NC(=S)N/N=C/c2c[nH]c3ccccc23)c1` the activation was 5.99% (active). `C/C(=N\NC(=S)Nc1ccc(C)cc1)c1cc2ccccc2o1` was tested, and the activation was -0.69% (inactive). For `CN(C(=O)CSc1nnc(Nc2ccccc2)s1)C1CCS(=O)(=O)C1` (stereo not drawn), the activation was -0.76% (inactive). In the case of `CCc1ccccc1NC(=O)c1ccc2c(c1)CCN2S(C)(=O)=O`, the activation was -0.87% (inactive). `COc1ccc(-n2c(COc3ccc(C)cc3)nnc2SCC(=O)Nc2ccc(Oc3ccccc3)cc2)cc1` was tested, and the activation was -2.93% (inactive). `N#Cc1ccc(OC[C@@H](O)CN2CCC(C(O)(c3ccccc3)c3ccccc3)CC2)c(F)c1` was tested, and the activation was 0.25% (inactive). For `N#Cc1ccc(N2Cc3ccccc3/C2=N/C(=O)Nc2ccc(Cl)cc2)cc1`, the activation was -0.08% (inactive). For `C=CCN1C(=O)[C@H](CC(=O)N2CCN(C(=O)OCC)CC2)[C@@]2(C(=O)OCC)CCCC=C12`, the activation was -0.81% (inactive). For `O=S1(=O)c2c(cccc2N2CCCCC2)O[C@H](COCc2ccccc2)CN1C1CC1`, the activation was -2.09% (inactive). For `S=c1[nH]c2ccccc2c2ccccc12`, the activation was 0.24% (inactive). In the case of `O=C(CSc1nnc(-c2ccccn2)n1-c1ccccc1)Nc1ccc2cn[nH]c2c1`, the activation was 1.82% (inactive). For `O=C(CN1CCCCCC1)Nc1ccc(Cl)cc1F`, the activation was -0.52% (inactive). `CC(C)(C)c1ccc(S(=O)(=O)NCC2CCN(C(=O)C(=O)c3cc4ccccc4o3)CC2)cc1` was tested, and the activation was -1.1% (inactive). `CCOC(=O)c1c(NC(=O)C2(C)Cc3ccccc3C(=O)O2)sc2c1CCCC2` (stereo not drawn) was tested, and the activation was -3.38% (inactive). With `CN(CCc1ccccc1)C(=O)Cn1nc(-c2ccccc2)ccc1=O` the activation was -1.21% (inactive). `COc1ccc(-n2nnnc2SCC(=O)NCc2cccs2)cc1` was tested, and the activation was -2.07% (inactive). `CC(C)c1cccc(-c2csc(C(O)c3ccccc3)n2)c1` (stereo not drawn) was tested, and the activation was 1% (inactive). For `Cc1cccc(NC(=O)c2ccc3ccccc3n2)n1`, the activation was 9.6% (active). For `COc1ccccc1Nc1ncc(C(C)=O)c(C)n1`, the activation was -0.49% (inactive). For `CN(CC(=O)Nc1cccc(F)c1)C(=O)C1CC(=O)N(CCc2ccccc2)C1` (stereo not drawn), the activation was 6.61% (active). For `Cc1ccc(C)c(CN2CCC(CNC(=O)C3CCCN(c4ncnc5c4nc4n5CCCCC4)C3)CC2)c1` (stereo not drawn), the activation was -1.74% (inactive). For `COC(=O)c1cc2c(c3c4cc(F)ccc4n(S(=O)(=O)c4ccccc4)c13)C(=O)N(Cc1ccccc1OC)C2`, the activation was 0.96% (inactive). For `COC(=O)c1ccc(CN2C(=O)[C@]3(OCCC=C[C@H]3C)c3c(Br)cccc32)cc1`, the activation was -3.24% (inactive). With `Cc1cccc(N2Cc3ccccc3C2=NC(=O)c2ccc(Cl)nc2)c1` the activation was 5.83% (active). In the case of `CN(CCO)c1cccc2c1S(=O)(=O)N(Cc1cn(Cc3ccc(C(F)(F)F)cc3)nn1)Cc1ccccc1O2`, the activation was 1.99% (inactive). For `CC1CCCN(c2cccc3c2S(=O)(=O)N(Cc2ccc(F)cc2)[C@@H](C)[C@H](c2ccccc2)O3)C1` (stereo partly drawn), the activation was -1.13% (inactive). In the case of `Cc1cccc(Nc2nc(-c3ccccc3)cs2)n1`, the activation was 13% (active). For `COC(=O)[C@H](C(C)C)N(CCCc1cn(Cc2ccccc2)nn1)S(=O)(=O)c1ccc(F)cc1Br`, the activation was -4.11% (inactive). `O=C(Nc1ncccc1O)c1ccc(S(=O)(=O)N2CCCCCC2)cc1` was tested, and the activation was 3.34% (inactive). With `COc1cc(OC)cc(-c2nc3ccccc3c(=O)n2NC(=O)c2cccnc2Cl)c1` the activation was -1.71% (inactive). With `CCN1CCN(C(=O)C2(NC(=O)Nc3cccc(F)c3)CCCCC2)CC1` the activation was -1.58% (inactive). For `N/C(=N\OC(=O)Cc1ccc([N+](=O)[O-])cc1)c1ccccn1`, the activation was 1.92% (inactive). `Nc1ccn([C@@H]2O[C@H](C(=O)N[C@H]3CCCCNC3=O)[C@@H](O)[C@H]2O)c(=O)n1` was tested, and the activation was 0.58% (inactive). In the case of `COc1cccc(C(NC(C)=O)c2nc(-c3cnc4ccccc4c3)cs2)c1` (stereo not drawn), the activation was -2.08% (inactive). With `Cc1ccc(NC(=O)CNCc2ccccn2)cc1S(=O)(=O)N(C)C` the activation was 0.26% (inactive).
